Assay outcomes as filed in PubChem BioAssay.
In the library only some 1.8% were active in any assay of this set; here they are far more common.
p53ts 39C kill: qHTS Screen for Compounds that Selectively Target Cancer Cells with p53 Mutations: Cytotoxicity of p53ts Cells at the Nonpermissive Temperature. AID 902, 2007. Potency, µM (series often up to 46.1 µM), inactives show at the highest dose activity change, negative = cell killing, actives largely listed as cytotoxic. H1299-p53A138V viability at 39C, ATP luminescence, 24 h. actives 1.5% (n = 130,000); further: on the % scale 0 is the no-effect control and ±100 the full control effect; nearly all actives have a fitted effect of over 55% in size
IkB sig inh: IkB Signaling; ABC-DLBCL IkBa-CBG/CBR dual luciferase ratio, 4 h; response scale: scaled: untreated 0%, proteasome inhibitor 100%; Potency, µM (doses to about 57.1 µM), without a hit: at the top dose IkBa stabilization activation; actives 0.04% (n = 110,000); AID 445, 2006; active means well fitted curve in the direction sought with a large enough effect in the signal ratio, not every such curve was filed as active; inconclusive means small, poorly fitted or top-dose-only effect, or a change in a side signal; the % refers to the signal ratio;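 further: the direction sought is a rising ratio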
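Curves were fitted separately to fusion (green), unfused (red) and ratio luminescence, then classed by r2, magnitude and activity. Cells: OCI-Ly3, 4 h compound plus doxycycline at 37C; 10 uM MG-132 defined full response.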
Imprint erasure: qHTS Assay for Compounds that Induce Erasure of Genomic Imprints; mouse ES Peg3-LacZ reporter, beta-gal luminescence, 40 h; actives 0.02% (n = 110,000); AID 1948, 2009; Potency, µM (titrated, usually from 60.7 µM), for inactives: top-dose activity change, positive = activation, most hits filed as activators
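Gelatin-coated wells received 300 freshly trypsinized female ES cells with a Peg3LacZ-Neo reporter on the maternal allele, then incubated 40 hours at 37C. BetaGlo was added for 5 minutes at room temperature before a single luminescence read.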
p53ts 32C tox: qHTS Screen for Compounds that Selectively Target Cancer Cells with p53 Mutations: Cytotoxicity of p53ts Cells at the Permissive Temperature; H1299-p53A138V at 32C, ATP luminescence viability, 24 h; Potency, µM (top dose mostly 46.1 µM), for the others: at the highest dose activity change, negative = cytotoxicity, usual class: cytotoxic; actives 0.93% (n = 130,000);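 further: 0% = DMSO and -100% = full killing by reference compound; nearly all actives have a fitted effect of over 55% in size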
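H1299-p53 A138V cells (temperature-sensitive p53) exposed 24 h to up to 46 uM compound at 32C, where p53 is wild-type in conformation. Viability read as ATP luminescence and normalised to DMSO and 100 uM tamoxifen. AC50 fitted with the Hill equation.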
* hit, by the source's call; ? = inconclusive; . = no result shown; ! = a repeat was not active; [ ] = another dose, or the depositor's remark. Unless noted, the call rests on the fitted dose curve; in most records, active means well fitted curve in the direction sought with a large enough effect; inconclusive means small, poorly fitted or top-dose-only effect, or another doubt; inactive means no such curve, though single readings can be large; an effect the other way counts as inactive or inconclusive. Potency means the concentration at half of the fitted maximal effect.

SMILES	p53ts 39C kill	IkB sig inh	Imprint erasure	p53ts 32C tox
COCc1nnc(NC(=O)c2sc3ccccc3c2Cl)s1	15.8µM*	?	-61.7%	?
CSc1ccc2c(c1)N(CC[C@H]1CCCCN1C)c1ccccc1S2	12.6µM*!	0.5%[25.6 µM]	-16.2%[16.8 µM]	.
COc1ccccc1C(=O)Nc1ccc(OCc2cc(=O)n3cccc(C)c3n2)cc1	5.9%	-0.8%	3.9%[10.9 µM]	9.4%
Cc1cc2nc(-c3ccc(SCC(=O)N4CCN(C(=O)c5ccco5)CC4)nc3)[nH]c2cc1C	5.01µM*	?	-41.9%	6.31µM*
COCCNC(=O)CSc1nnc(NC(=O)Nc2ccc(C)cc2)s1	?	3.9%	5.3%[10.9 µM]	11.2µM*
COC(=O)C1=C(C)N(Cc2ccccc2)C2=C(C(C)=O)C(c3ccccc3)[C@@](O)(C(=O)OC)C(=O)N2C1c1ccccc1 (stereo partly drawn)	5.3%[9.22 µM]	.	.	-1.3%[9.22 µM]
CCOc1ccc(C(=O)c2cn(CC(=O)Nc3ccc(F)cc3)c3cc4c(cc3c2=O)OCO4)cc1	0.9%	?	-21.3%[10.9 µM]	1.9%
O=C(c1ccco1)N1CCC2(CCCN(Cc3ccncc3)C2)CC1	-1.3%	0.6%[11.4 µM]	.	0.1%
COc1ccc(CCNC(=O)c2cc(-c3ccc(C)cc3)nc3n[nH]c(-c4ccccc4)c23)cc1OC	-20.7%	0.9%	-15.4%[10.9 µM]	-10.7%
CC(O)/C=C/c1ccc2ccccc2n1 (stereo not drawn)	?	3.1%	-52.6%	25.1µM*
COc1ccc(CNC(=O)CSc2nnc(C)c3c(C)n(-c4ccccc4)nc23)c(OC)c1	12.6µM*	?	-4.4%[10.9 µM]	14.1%
CCCCc1ccc(-c2ccc(C)cc2O)nc1	?	16.7%	-27.3%	12.6µM*
Cc1cc(C)cc(NC(=O)Nc2ccc3nc(N4CCN(C)CC4)cc(C)c3c2)c1	12.6µM*	-6.0%	9.6%[10.9 µM]	3.4%
O=C(Nc1nc2c(s1)CCCC2)c1cc(-c2ccc3c(c2)OCO3)nc2ccccc12	-6.1%	.	.	.
COc1ccc(CCN(C)CCC[C@@](C#N)(c2cc(OC)c(OC)c(OC)c2)C(C)C)cc1OC	11.3%	-3.7%	.	20.0%
CCN(CC)C(=O)CSc1nnc(CNc2ccc(F)cc2)n1-c1ccccc1	1.7%	.	.	1.6%
O=C(CSc1nc2c([nH]c3ccccc32)c(=O)n1-c1ccc(Cl)cc1)NC1CCCCC1	10µM*	?	-10.9%[10.9 µM]	3.8%
Cn1cccc1C(=O)N1CCC2(CCCN(Cc3ccccc3)C2)CC1	0.4%	-1.2%[11.4 µM]	.	1.2%
Cc1ccc(-c2nc3nc4ccccc4nc3n2Cc2ccco2)cc1	12.6µM*	?	3.6%	12.6µM*
O=C(NCc1cccnc1)C1CCN(Cc2cc3ccccc3n2Cc2cccc(Cl)c2)CC1	12.6µM*	?	-3.7%[10.9 µM]	20.6%
CCCCc1ccc(C(=O)Nc2ccc3nc(N4CCN(CC)CC4)cc(C)c3c2)cc1	7.94µM*	?	-26.1%[10.9 µM]	-7.6%
CCCCOC(=O)c1cccc(NC(=O)c2cc3ccccc3o2)c1	10µM*	?	-13.5%[10.9 µM]	?
CCOC(=O)c1ccc(NC(=O)c2cc(=O)c3cc(CC)ccc3o2)cc1	26.1%	-1.4%	-6.3%[10.9 µM]	10.2%
CC(CCC(=O)O)C1CCC2C3CC(O)[C@@H]4CC(O)CC[C@]4(C)C3CC[C@@]12C (stereo partly drawn)	5.6%	.	7.9%	10.3%
Cc1cc(N2CCC(C)CC2)nc2ccc(NC(=O)Cc3c(F)cccc3Cl)cc12	-13.1%	3.7%	?	4.6%
SMILES	p53ts 39C kill	IkB sig inh	Imprint erasure	p53ts 32C tox
CCN(c1ccccc1)S(=O)(=O)c1ccc(NC(=O)c2nc(S(C)(=O)=O)ncc2Cl)cc1	3.16µM*	-2.1%	-39.3%[10.9 µM]	?
COc1ccc(C)cc1NC(=O)C1COc2ccccc2C1 (stereo not drawn)	3.7%	-2.9%	-6.6%[10.9 µM]	-7.4%
CC(=O)Nc1ccc(-c2cn3ccsc3n2)cc1	?	7.4%	-48.0%	10µM*
COc1ccccc1CC(=O)NCc1ccc2c(c1)OCO2	-12.4%	8.0%	-10.0%	2.9%
O=C(CC(c1ccccc1)c1cc(Br)ccc1O)NCC1(c2ccccc2)CCCC1 (stereo not drawn)	10µM*	?	-4.4%[10.9 µM]	?
CCOc1ccc(-c2cc(C(=O)NCCc3ccccc3)c3c(-c4ccc(C)cc4)[nH]nc3n2)cc1	15.8µM*	-1.3%	-9.6%[10.9 µM]	-12.5%
COc1ccccc1-c1nnc(NC(=O)c2ccc(S(=O)(=O)N(C)C)cc2)o1	?	6.2%	-24.5%	-29.9%
